In PubChem BioAssay AID1345085 (National Center for Advancing Translational Sciences (NCATS), 2018):
Records with an inconclusive call do not appear. Calls of active or inactive are those of the source. Calls follow the shape of the dose curve; as a rule, active = well fitted cell-killing curve with a large enough effect; inconclusive = small, poorly fitted or top-dose-only effect, or effect the other way; inactive = no such curve, though single readings can be large or run the other way. *1 amine or outer side, *2 acyl side, *3 side chain or, on linkers, in order; H or OH if unused. Where a SMILES comes first, the peptide text is derived from it. Bridges are numbered along the chain shown (N, C = ends). Roman numbers before positions name the chains, in order. [ ]: non-standard residue; d: D form. Actinocin(9to1) = Cc1c2oc3c(C)ccc(C(=O)[*:1])c3nc-2c(C(=O)[*:2])c(N)c1=O; NMeV = CN[C@H](C(=O)O)C(C)C; Sar = CNCC(=O)O

System: Jar
Assay: Confirmatory qHTS for gynecologic anti-cancer compounds from libraries of approved drugs and bioactive compounds; also: nearly all actives have a fitted effect of over 55% in size
Details: gynecologic cancer cell panel viability, ATPlite luminescence, 48 h; series mostly up to 57.6 µM
How it was run: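 Seeding 1,000 cells per well preceded overnight (16 h) attachment, after which 48 h drug treatment across 57.5 uM–0.977 nM (11 points) was applied. Remaining cellular ATP, detected by ATPlite luminescence, defined IC50.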
Potency is read from the fitted curve at half-maximal effect.

Structure (SMILES)	Potency
Cc1nc(N)ncc1-c1nc(N2CCOCC2)c2sc(C(C)(C)O)cc2n1	7.69 µM (active)
O=C(c1ccc(/C=C/c2n[nH]c3ccccc23)cc1)N1CCNCC1	30.6 µM (active)
OC[C@H]1O[C@@H](n2cnc3c(=S)nc[nH]c32)[C@H](O)[C@@H]1O	12.2 µM (active)
CC(=O)O[C@H]1C(=O)[C@@]2(C)[C@H]([C@H](OC(=O)c3ccccc3)[C@]3(O)C[C@H](OC(=O)[C@H](O)[C@@H](NC(=O)c4ccccc4)c4ccccc4)C(C)=C1C3(C)C)[C@]1(OC(C)=O)CO[C@@H]1C[C@@H]2O	0.0366 µM (active)
Cc1nc(NC(=O)N2CCCC2C(N)=O)sc1-c1csc(C(C)(C)C)n1 (stereo not given)	21.7 µM (active)
COCCOc1ccc2c(c1)ncn2-c1ccc2cccc(N3CCC(N)CC3)c2n1	inactive
C[C@@]1(C(=O)Nc2ccc(F)nc2)CCCN1c1nc(Nc2cc(C3CC3)[nH]n2)c2cccn2n1	8.63 µM (active)
O=C(c1ccc(F)c(F)c1Nc1ccc(I)cc1F)N1CC(O)([C@@H]2CCCCN2)C1	21.7 µM (active)
Cc1csc(NC(=O)c2sc3nc4c(c(C(F)(F)F)c3c2N)CCC4)n1	3.43 µM (active)
CCS(=O)(=O)N1CCN(c2ccc(Nc3ncc(C(N)=O)c(NC4CC4)n3)cc2)CC1	12.2 µM (active)
CCCCc1oc2ccccc2c1C(=O)c1cc(I)c(OCCN(CC)CC)c(I)c1	79.4 µM (active)
COC(C(=O)N1Cc2[nH]nc(NC(=O)c3ccc(N4CCN(C)CC4)cc3)c2C1)c1ccccc1 (stereo not given)	inactive
CCC1=CC2CN(C1)Cc1c([nH]c3ccccc13)[C@@](C(=O)OC)(c1cc3c(cc1OC)N(C)[C@H]1[C@@](O)(C(=O)OC)[C@H](OC(C)=O)[C@]4(CC)C=CCN5CC[C@]31[C@@H]54)C2 (stereo not given in full)	0.133 µM (active)
C[C@]12CCC(=O)C=C1[C@@H]1C[C@@H]1[C@H]1[C@@H]3[C@@H]4C[C@@H]4[C@@]4(CCC(=O)O4)[C@@]3(C)CC[C@@H]12	inactive
CCN1CCN(Cc2ccc(-c3cc4c(NC(C)c5ccccc5)ncnc4[nH]3)cc2)CC1 (stereo not given)	21.7 µM (active)
O=C(/C=C/c1cccc(S(=O)(=O)Nc2ccccc2)c1)NO	0.943 µM (active)
Cc1c2oc3c(C)ccc(C(=O)N[C@@H]4C(=O)N[C@H](C(C)C)C(=O)N5CCC[C@H]5C(=O)N(C)CC(=O)N(C)[C@@H](C(C)C)C(=O)O[C@@H]4C)c3nc-2c(C(=O)N[C@@H]2C(=O)N[C@H](C(C)C)C(=O)N3CCC[C@H]3C(=O)N(C)CC(=O)N(C)[C@@H](C(C)C)C(=O)O[C@@H]2C)c(N)c1=O (I: T[dV]P[Sar][NMeV] / II: T[dV]P[Sar][NMeV]; ester I:1-I:C, II:1-II:C; linker I:N-II:N via Actinocin(9to1))	1.72 µM (active)
Oc1cn2c(n1)Nc1ccc(Cl)c(Cl)c1C2	inactive
COc1cc2c(Nc3ccc(NC(=O)c4ccccc4)cc3)ncnc2cc1OCCCN1CCOCC1	38.5 µM (active)
Cc1cnc(Nc2ccc(OCCN3CCCC3)cc2)nc1Nc1cccc(S(=O)(=O)NC(C)(C)C)c1	17.2 µM (active)
Cc1cc(C(C)Nc2ccccc2C(=O)O)c2nc(N3CCOCC3)cc(=O)n2c1 (stereo not given)	0.968 µM (active)
C#C[C@]1(O)CC[C@H]2[C@@H]3CCC4=CC(=O)CC[C@@H]4[C@H]3CC[C@@]21CC	inactive
CC[C@@]1(O)C(=O)OCc2c1cc1n(c2=O)Cc2c-1nc1ccccc1c2/C=N/OC(C)(C)C	0.968 µM (active)
CN(C)C(CCOc1cccc2ccccc12)c1ccccc1 (stereo not given)	inactive
COc1ccc2cc3[n+](cc2c1OC)CCc1cc2c(cc1-3)OCO2	4.32 µM (active)
